Sampled rows, rich in hits. Any-hit rate of the full collection: about 1.3%.
FH mod: Identification of activators of human fumarate hydratase by quantitative high-throughput screening | Fumarate hydratase, mitochondrial (Homo sapiens), P07954 | FH coupled MDH/diaphorase resazurin fluorescence, 15 min | Potency, µM (titrated, usually from 79.9 µM), for inactives: at the highest dose activity change, negative = inhibition, most hits filed as inhibitors | 54,000 compounds, 0.22% hits | AID 1347055, 2019; further: on the % scale 0 is the no-effect control and ±100 the full control effect; the screen sought activators but most active calls are inhibition curves; nearly all actives have a fitted effect of over 45% in size
PTAP-TSG101 blk: inhibitors of HIV-1 PTAP binding to human TSG101, validation. Fluorescence polarization, FITC-PTAP peptide/Tsg101, 20 min. Potency, µM (doses to about 115 µM), hits mostly inhibitors. 44,000 tested, under 10 active. AID 1347069; further: 0% is about no effect
Target sequence (Q99816 whole entry, looked up): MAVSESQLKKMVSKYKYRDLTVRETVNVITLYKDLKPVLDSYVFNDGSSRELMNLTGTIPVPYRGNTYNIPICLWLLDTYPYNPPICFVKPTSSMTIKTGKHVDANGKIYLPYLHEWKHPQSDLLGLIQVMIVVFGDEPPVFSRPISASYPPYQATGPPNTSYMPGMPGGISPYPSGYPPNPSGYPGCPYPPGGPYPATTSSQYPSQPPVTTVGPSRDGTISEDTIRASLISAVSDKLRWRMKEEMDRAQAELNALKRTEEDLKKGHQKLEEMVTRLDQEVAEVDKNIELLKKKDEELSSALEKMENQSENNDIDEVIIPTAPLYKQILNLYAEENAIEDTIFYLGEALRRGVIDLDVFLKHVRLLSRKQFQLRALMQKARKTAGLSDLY
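The Tsg101 binding domain, at 10 uM final, is mixed with compound and a FITC peptide bearing the PTAP motif (50 nM final). After 20 min at r.t., polarization is measured; actives defined by CRC class, efficacy cut-off 60% inhibition.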
HTT-AS promoter: HTT-AS promoter activation | HEK293 HTT-AS promoter firefly luciferase reporter, 24 h; response scale: percent change from vehicle, -100% = no light | Potency, µM (highest dose often 57.5 µM), for inactives: at the highest dose activity change, positive = activation, actives largely listed as activators | 48,000 compounds, 0.24% hits | AID 1508624; further: nearly all actives have a fitted effect of over 55% in size
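HEK293 cells carrying firefly luciferase reporters were seeded at 2,500 per well in Opti-MEM and cultured for 24 h. They were then treated with compounds at up to 57.5 uM final for 24 h at 37 degrees C before Dual-Glo luminescence readout.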
HTT promoter inh: HTT promoter inhibition. HEK293 HTT promoter firefly luciferase reporter, 24 h. 48,000 compounds, 0.93% hits. AID 1508623. Potency, µM (titrated, usually from 57.5 µM), for the others: at the highest dose activity change, negative = inhibition, actives largely listed as inhibitors; further: nearly all actives have a fitted effect of over 50% in size
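HEK293 cells carrying firefly luciferase reporters were seeded at 2,500 per well in Opti-MEM and cultured for 24 h. They were then treated with compounds at up to 57.5 uM final for 24 h at 37 degrees C before Dual-Glo luminescence readout.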
An asterisk follows results filed as active; i = inactive; ? = inconclusive; nt = no result given; [ ] = remark or other dose. The call rests on the fitted dose curve; in most records, active means well fitted curve in the direction sought with a large enough effect; inconclusive means small, poorly fitted or top-dose-only effect, or another doubt; inactive means no such curve, though single readings can be large; an effect the other way counts as inactive or inconclusive. Potency means the concentration at half of the fitted maximal effect.

SMILES	FH mod	PTAP-TSG101 blk	HTT-AS promoter	HTT promoter inh
CCC(C(=O)NCCc1ccc(SC)cc1)n1nc(C)c2c(C)n(-c3ccc(C)cc3)nc2c1=O (stereo unspecified)	-4.7%	i	-26.7%	35.5µM*
CCOC(=O)c1cc(C)n(CC2CCC(C(=O)Nc3ccc(Cl)cc3)CC2)c1C (stereo unspecified)	-10.4%	i	-92.5%	3.98µM*
COc1ccc2c(c1)CCc1c(C(=O)Nc3c(C)nn(Cc4ccc(C)cc4)c3C)noc1-2	?	i	-46.9%	22.4µM*
CC(=O)c1[nH]c(C)c(C(=O)NCc2ccc(Cl)cc2)c1C	5.6%	i	-49.8%	15.8µM*
CC1(C)OC(=O)CC(O)C2(C)C1CC(=O)C1(C)C2C(O)CC2(C)C(c3ccoc3)OC(=O)C3OC321 (stereo unspecified)	-0.3%[53.3 µM]	nt	nt	nt
COc1cc(/C=C/C(=O)OC[C@H]2O[C@@H](OC3CC(C)=C(C(=O)O)C(C)(C)C3)[C@H](O)[C@@H](O)[C@@H]2O)cc(OC)c1O (stereo partly specified)	-3.6%[53.3 µM]	nt	nt	nt
O=C(Cc1ccccc1)Nc1cccc(-c2cn3cccnc3n2)c1	-1.4%	i	11.2µM*	53.4%
CCOC(=O)c1cc(C)n(CC2CCC(C(=O)Nc3cccc(Cl)c3)CC2)c1C (stereo unspecified)	-22.7%	i	-16.6%	?
CCOC(=O)N1CCc2c(sc(NCc3cccs3)c2C(=O)Nc2cc(OC)ccc2OC)C1	-16.8%	i	-16.2%	-9.4%
CC1Cc2ccccc2N1S(=O)(=O)c1nnc(NC(=O)c2cccc(F)c2)s1 (stereo unspecified)	-17.4%	i	-93.4%	25.1µM*
COc1ccc(C(Nc2ccccn2)c2ccc3ccc(C)nc3c2O)cc1C (stereo unspecified)	12.2%	i	-30.8%	?
COc1cc2[nH]c(=O)n(Cc3ccc(C(=O)N4CCN(c5ccc(Cl)cc5)CC4)cc3)c(=O)c2cc1OC	-12.1%	i	-49.9%	14.1µM*
CCOc1ccc(NC(=O)Cn2c(=O)oc3cc(S(=O)(=O)N4CCC(C)CC4)ccc32)cc1	-11.2%	i	-48.7%	10µM*
COC(=O)c1c(C)oc2ccc(N(C(=O)c3ccncc3)S(=O)(=O)c3ccc(OC)cc3)cc12	?	i	-68.4%	2.24µM*
COC(=O)CCCn1c(-c2ccc(C)cc2)c(C)n2c3c(=O)n(C)c(=O)n(C)c3nc12	-19.0%	i	-8.4%	4.9%
Cc1ccc(NC(=O)CSc2nnc3[nH]c(=O)cc(-c4ccccc4)n23)cc1Cl	-25.3%	i	14.1µM*	55.4%
COc1ccc(Br)cc1S(=O)(=O)NC(=O)/C=C/c1ccccc1Cc1ccc2ccccc2c1	20µM*	nt	nt	nt
CCOC(=O)Cc1ccc(NC(=O)n2ncc3cc(Cl)ccc32)cc1	?	i	-91.3%	0.251µM*
CCC12CCCN3CCc4c(n(c5ccccc45)C(O)C1)C32 (stereo unspecified)	-1.7%	nt	nt	nt
CCc1ccc(S(=O)(=O)N(C(=O)c2ccncc2)c2ccc3oc(C)c(C(=O)OC)c3c2)cc1	-25.2%	i	-86.8%	12.6µM*
Cc1cccc(OCC(=O)Nc2ccc(-c3nc4cc(C)ccc4o3)c(O)c2)c1	-8.8%	i	0.501µM*	110.4%
NC(=O)Nc1cc(-c2cccc(F)c2)sc1C(=O)NC1CCCNC1 (stereo unspecified)	-11.9%	nt	nt	nt
Cc1nn(Cc2ccc(Cl)c(Cl)c2)c(C)c1NC(=O)c1noc2c1CCc1ccccc1-2	nt	i	nt	nt
C=CC(C)(O)CC/C=C(/C)COC(=O)C(C)C1CCC(C)(C=C)O1 (stereo unspecified)	-8.8%[53.3 µM]	nt	nt	nt
Cc1cccc(N2CCN(C(=O)C3CCN(c4ncnc5c4nc4n5CCCCC4)CC3)CC2)c1C	?	i	-34.4%	?
SMILES	FH mod	PTAP-TSG101 blk	HTT-AS promoter	HTT promoter inh
Cc1ccc(-n2nc3c(=O)n(C(C)C(=O)NCc4ccc(OC(C)C)cc4)nc(C)c3c2C)cc1 (stereo unspecified)	-12.2%	i	-58.3%	7.08µM*
O=C(CN(c1cccc(C(F)(F)F)c1)S(=O)(=O)c1ccccc1)Nc1cccc(Cl)c1	?	i	-40.1%	28.2µM*
CC1CC(O)CC(C)(C)C1(O)CCO (stereo unspecified)	3.5%	nt	nt	nt
CC1COC2(OC3CC4C5CC(O[C@@H]6O[C@H](C)[C@@H](O[C@@H]7O[C@@H](C)[C@H](O)[C@@H](O)[C@H]7O)[C@H](O)[C@H]6O)C6CC(O)CCC6(C)C5CCC4(C)C3C2C)C(O)C1 (stereo partly specified)	7.0%[20.6 µM]	nt	nt	nt
CCOc1ccc(NC(=O)CN2CCSc3ccc(S(=O)(=O)N4CCCC4)cc32)cc1	-19.8%	i	-38.8%	25.1µM*
CCCCN(CCCC)C(=O)CN1C[C@H](c2ccc3c(c2)OCO3)[C@@H](C(=O)O)[C@@H]1c1ccc(OC)cc1	1.0%	nt	nt	nt
Cc1ccc(C(Nc2ccccn2)c2ccc3cccnc3c2O)cc1 (stereo unspecified)	13.6%	i	-48.4%	?
COc1ccc(N2CCN(c3ncnc4c3nc3n4CCCCC3)CC2)cc1	-25.5%	i	-55.4%	?
CCOC(=O)c1[nH]c(C)c(C(=O)NCc2ccc(F)cc2)c1C	7.0%	i	0.0%	-36.7%
COc1cc(C2CC(=O)N(Cc3ccc(F)cc3)c3ccccc3S2)cc(OC)c1OC (stereo unspecified)	-21.1%	i	-62.1%	14.1µM*
CC1CN(CC(=O)Nc2ccc3c(c2)Cc2cccc(-c4cc(=O)cc(N5CCOCC5)o4)c2S3)CC(C)O1 (stereo unspecified)	-15.4%	nt	nt	nt
Cn1c(SCc2ccc(F)cc2)nc2ccc(C(=O)NCc3ccc(Cl)cc3)cc21	-14.0%	i	-44.5%	?
CN(C)C(=O)COC(=O)c1cc(-c2ccc(C3CCNCC3)cc2)c2ccc(-c3ccc(C(F)(F)F)cc3)cc2c1	0.7%	nt	nt	nt
Cc1ccc(NC(=O)CN2CCSc3ccc(S(=O)(=O)N4CCCC4)cc32)cc1	-40.4%	i	-36.3%	?
COc1cccc(CN2CCc3nc(N4CCN(c5ncccn5)CC4)ncc3C2)c1	-9.7%	i	-53.4%	25.1µM*
CCOC(=O)N1CCc2c(sc(NCc3cccs3)c2C(=O)Nc2ccc(OC)cc2OC)C1	-32.9%	i	-90.6%	7.94µM*
Cc1cc2ccccc2n1-c1ccc(C(=O)N2CCC(C(=O)NCc3ccc(Cl)cc3)CC2)s1	-27.3%	i	-39.4%	14.1µM*
Cc1cccc(N2CCN(C(=O)C3CCN(c4ncnc5c4nc4n5CCCCC4)CC3)CC2C)c1 (stereo unspecified)	-6.4%	i	-75.7%	25.1µM*
CCCN(CCc1ccsc1)C1CCc2c(O)cccc2C1 (stereo unspecified)	0.8%	nt	nt	nt
CCOC(=O)N1CCc2c(sc(NCc3ccc(OCC)cc3)c2C(=O)Nc2ccc(OC)cc2OC)C1	-17.9%	i	-82.0%	10µM*
CC(=O)N1CCCc2cc(S(=O)(=O)N3CCCC(C(=O)N4CCN(c5ccccc5F)CC4)C3)ccc21 (stereo unspecified)	-1.1%	i	-34.2%	10µM*

Bioassay records (PubChem)
